Consider eight compounds from PubChem BioAssay (NCI).

Among the test systems are K-562 leukemia; MALME-3M melanoma; MDA-MB-231 breast; RXF 393 renal; SF-268 CNS; SF-295 CNS; SF-539 CNS; M14 melanoma; HCT-15 colon; HT29 colon; SNB-75 CNS; SNB-19 CNS; U251 CNS; SK-MEL-5 melanoma; UACC-62 melanoma; LOX IMVI melanoma; SK-MEL-28 melanoma; SK-MEL-2 melanoma; PC-3 prostate; UACC-257 melanoma.
Assay in all cases: NCI-60 one-dose screen, 48 h (100 = growth as untreated, 0 = no growth, -100 = all killed)
Common to all, as to settings: 10 µM unless noted

Compounds without any hit were thinned out: in the full panel of roughly 83,000, 20% have a hit.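 Cells were grown in 96-well plates and exposed to the test compound at a single concentration for 48 hours; results are reported as percent growth, with values below 10 considered active.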 A number with no mark means an inactive call. Active and inactive are the calls of the source.

Regarding `O=C1C(Cl)=C(N=Nc2c(Cl)c(O)c3ccccc3c2O)C(=O)c2ccccc21`, the growth with K-562 leukemia was 37.1%; with MALME-3M melanoma, 43.1%; in the assay with MDA-MB-231 breast it was 61.2%; in the assay on RXF 393 renal, 88.5%; with SF-268 CNS, 77.9%; with SF-295 CNS it was 33.2%. The growth in the assay with SF-539 CNS was 96.2%; with M14 melanoma, 59.5%; with HCT-15 colon, 61.7%; in the assay on HT29 colon, 76.3%; in the assay with SNB-75 CNS, 85.8%; in the assay on SNB-19 CNS, 66.3%. For the same compound, the growth in the assay on U251 CNS is 53.3%; in the assay with SK-MEL-5 melanoma, 53.1%; with UACC-62 melanoma, 5.34% (active); in the assay with LOX IMVI melanoma it was 43%; in the assay with SK-MEL-28 melanoma it was 67.3%; in the assay on SK-MEL-2 melanoma it was 98.5%.

With `CCC1=C(c2ccc(OC)cc2)C(C)Oc2cc(OC(C)=O)ccc21` (centres undefined), the growth in the assay with K-562 leukemia was 50.2%; in the assay with MALME-3M melanoma, 98%; in the assay with MDA-MB-231 breast, 90.4%; in the assay on RXF 393 renal, 85.3%; in the assay on SF-268 CNS it was 86.9%; with SF-295 CNS, 99.4%. For the same compound, the growth in the assay with SF-539 CNS is 84.3%; in the assay with M14 melanoma it was 83.4%; with HCT-15 colon, 85.5%; in the assay with HT29 colon it was 102%; in the assay with SNB-75 CNS, 71.9%; with SNB-19 CNS it was 88.6%. Further, the growth with U251 CNS was -0.227% (active); in the assay with PC-3 prostate, 68.3%; with UACC-62 melanoma, 74%; in the assay with LOX IMVI melanoma, 90.6%; with SK-MEL-28 melanoma, 93.7%; in the assay with SK-MEL-2 melanoma, 89.7%.

Consider `CCCCCCCC/C=C/CCCCCCCC1=NC(C)(C)CN1CCO`, for which the growth was -51.6% (active) in the assay on K-562 leukemia; 64.9% in the assay on MALME-3M melanoma; 9.49% (active) in the assay on MDA-MB-231 breast; -23.4% (active) in the assay with RXF 393 renal; 46% with SF-268 CNS; 30.2% in the assay on SF-295 CNS. Also, the growth was -5.97% (active) in the assay on SF-539 CNS; 20.1% in the assay on UACC-257 melanoma; -34.9% (active) with HCT-15 colon; -42.1% (active) in the assay with HT29 colon; 60.5% in the assay on SNB-19 CNS; -35.5% (active) in the assay with U251 CNS. For the same compound, the growth in the assay with PC-3 prostate is 22.8%; in the assay with SK-MEL-5 melanoma, 3.21% (active); with UACC-62 melanoma it was -64.4% (active); in the assay on LOX IMVI melanoma, -74.6% (active); with SK-MEL-28 melanoma, -68.4% (active); in the assay with SK-MEL-2 melanoma, -44.4% (active).

As for `COc1ccc(/C=N/NC(=O)c2ccc(S(C)(=O)=O)cc2)cc1OC`, the growth in the assay on K-562 leukemia was 80.9%; with MALME-3M melanoma, 107%; in the assay on MDA-MB-231 breast, 106%; in the assay on RXF 393 renal, 104%; in the assay with SF-268 CNS it was 102%; in the assay on SF-295 CNS, 100%. Besides, the growth in the assay on SF-539 CNS is 105%; in the assay on M14 melanoma it was 99.4%; in the assay with HCT-15 colon, 102%; in the assay with HT29 colon, 97.9%; with SNB-75 CNS it was 85.9%; in the assay with SNB-19 CNS it was 97.3%. Also, the growth was 88.5% in the assay with PC-3 prostate; 97.9% in the assay with SK-MEL-5 melanoma; 92.7% with UACC-62 melanoma; 102% with LOX IMVI melanoma; 109% with SK-MEL-28 melanoma; 91% in the assay on SK-MEL-2 melanoma.

In the case of `Cn1c(=O)c2c(nc(Br)n2CCC(=O)Nc2ccc(F)cc2)n(C)c1=O`, the growth is 97.5% in the assay on K-562 leukemia; 105% in the assay on MALME-3M melanoma; 102% in the assay with MDA-MB-231 breast; 118% in the assay on RXF 393 renal; 111% in the assay with SF-268 CNS; 104% in the assay with SF-295 CNS. In addition, the growth in the assay with SF-539 CNS is 98.7%; in the assay with M14 melanoma, 96.3%; in the assay with HCT-15 colon, 108%; in the assay on HT29 colon it was 96.3%; in the assay on SNB-75 CNS, 89.1%; in the assay on SNB-19 CNS, 103%. The growth in the assay on U251 CNS was 96.7%; in the assay with PC-3 prostate it was 95.9%; in the assay with SK-MEL-5 melanoma, 111%; in the assay on LOX IMVI melanoma, 89.9%; with SK-MEL-28 melanoma, 112%; with SK-MEL-2 melanoma, 100%.

For `CN(CC(=O)Nc1nc2ccccc2[nH]1)S(=O)(=O)c1ccc(Cl)cc1`, the growth is 95.7% in the assay with K-562 leukemia; 100% with MALME-3M melanoma; 99.6% in the assay on MDA-MB-231 breast; 122% in the assay on RXF 393 renal; 67% in the assay with SF-268 CNS; 38.4% in the assay on SF-295 CNS. Further, the growth is 88.5% in the assay with SF-539 CNS; 95.7% in the assay with M14 melanoma; 90.8% with HCT-15 colon; 64.7% in the assay on HT29 colon; 101% with SNB-75 CNS; 92.4% with SNB-19 CNS. In addition, the growth in the assay on U251 CNS is 78.9%; in the assay on SK-MEL-5 melanoma, 84.1%; with UACC-62 melanoma, 66.9%; in the assay with LOX IMVI melanoma, 64.7%; with SK-MEL-28 melanoma, 121%; with SK-MEL-2 melanoma it was 53.7%.

Take `CN(C)c1ccc(/C=C(\C#N)c2nc3ccccc3c(=O)[nH]2)cc1`: the growth with K-562 leukemia is 118%; with MALME-3M melanoma, 75.8%; in the assay on MDA-MB-231 breast, 76%; in the assay on RXF 393 renal it was 91.1%; in the assay with SF-268 CNS, 69.4%; with SF-295 CNS it was 92.9%. Further, the growth was 93.6% in the assay on SF-539 CNS; 97.3% with M14 melanoma; 97.2% in the assay with HCT-15 colon; 87.6% in the assay with HT29 colon; 113% with SNB-75 CNS; 94.7% with SNB-19 CNS. In addition, the growth is 77.4% in the assay with U251 CNS; 89.3% in the assay on SK-MEL-5 melanoma; 94.8% in the assay with UACC-62 melanoma; 83.8% in the assay with LOX IMVI melanoma; 110% with SK-MEL-28 melanoma; 36.5% in the assay on SK-MEL-2 melanoma.

For `CC[C@]1(O)CC2CN(CCc3c([nH]c4ccccc34)[C@@](C(=O)OC)(c3cc4c(cc3OC)N(C)[C@H]3[C@@](O)(C(=O)OC)[C@H](OC(C)=O)[C@]5(CC)C=CCN6CC[C@]43[C@@H]65)C2)C1` (some centres undefined), the growth was 7.74% (active) with K-562 leukemia; 38.4% in the assay on MALME-3M melanoma; 5.18% (active) in the assay with MDA-MB-231 breast; 25.9% in the assay on RXF 393 renal; 4.83% (active) in the assay with SF-268 CNS; 12.2% in the assay with SF-295 CNS. In addition, the growth in the assay with UACC-257 melanoma was 61.9%; in the assay on M14 melanoma it was -15.6% (active); in the assay on HCT-15 colon, 6.5% (active); in the assay with HT29 colon, 3.18% (active); in the assay on SNB-75 CNS, 5.29% (active); in the assay on SNB-19 CNS it was 43.8%. The growth is 17.3% in the assay with U251 CNS; 28.1% in the assay on PC-3 prostate; -61.3% (active) in the assay with SK-MEL-5 melanoma; 18.9% in the assay with LOX IMVI melanoma; 68.1% with SK-MEL-28 melanoma; 34.3% in the assay on SK-MEL-2 melanoma.
